# From PubChem BioAssay
# Activity calls are given as the source filed them. The rule behind the calls is not given here.
# Molecular target: L-lactate dehydrogenase (Plasmodium falciparum (isolate CDC / Honduras)) (UniProt Q27743)
# Assay: PfLDH activity inhibition – cell lysate, 3D7 strain, counter-screen for P. falciparum growth inhibition project (AID 2304);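 note: 0% = vehicle and 100% = reference inhibitor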
# Details: P. falciparum 3D7 crude extract, LDH APAD/NBT absorbance; at 2 µM; hits give high values
# Sequence of L-lactate dehydrogenase (Plasmodium falciparum (isolate CDC / Honduras)) (Q27743 whole entry, looked up): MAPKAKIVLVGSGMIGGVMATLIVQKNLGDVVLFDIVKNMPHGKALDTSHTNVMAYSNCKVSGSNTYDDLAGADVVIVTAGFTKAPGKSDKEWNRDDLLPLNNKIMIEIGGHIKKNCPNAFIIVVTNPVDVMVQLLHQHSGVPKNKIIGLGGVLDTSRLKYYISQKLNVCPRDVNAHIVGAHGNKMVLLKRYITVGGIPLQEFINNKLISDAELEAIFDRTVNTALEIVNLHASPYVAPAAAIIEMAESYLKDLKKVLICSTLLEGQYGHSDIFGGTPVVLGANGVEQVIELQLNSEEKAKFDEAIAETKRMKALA
row,SMILES,inhibition
1,COc1ccc2nccc(N3CCC(SCCNS(=O)(=O)c4ccc5c(c4)OCCO5)C3)c2n1 (stereo not given),5% (inactive)
2,CCc1c(CCNCCCCCCNCCc2ccc([N+](=O)[O-])cc2)ccc(OC)c1OC,6% (inactive)
3,CCOC(=O)c1cnc2c(OC)cc(OC)c(Cl)c2c1Nc1ccccc1,-3% (inactive)
4,O=C(Nc1ccc(Cl)cc1)Nc1cccc(CCNCc2ccccc2)c1,6% (inactive)
5,Nc1nc2c(ncn2OC[C@H]2COP(=O)(O)CO2)c(=O)[nH]1,-2% (inactive)
6,Fc1ccc(Nc2ccnc3cc(-c4cccc(CN5CCCCC5)c4)ccc23)c(Cl)c1,-1% (inactive)
7,COc1ccc(NC(=O)[C@H](CC(C)C)Nc2cc(C)nc(NCCc3cccs3)n2)cc1,4% (inactive)
8,NC(=O)c1cccc(CNC(=O)NC[C@H]2CN(Cc3ccc(Cl)c(Cl)c3)CCO2)c1,1% (inactive)
9,O=C(NC1CC1)c1ccc2cc(C(=O)N3Cc4ccccc4C(c4ccccc4)C3)ccc2c1 (stereo not given),1% (inactive)
10,O=C(Nc1ccc(OC2CCN(Cc3ccc(F)cc3)CC2)c(Cl)c1)c1ccsc1,7% (inactive)
11,CN(C)Cc1cc(Nc2ccnc3cc(Cl)ccc23)ccc1O,-3% (inactive)
12,O=C(Cc1ccc(NC(=O)c2ccc(O)c(-c3ccc(Cl)c(Cl)c3)c2)cc1)NCc1cccc(C(F)(F)F)c1,0% (inactive)
13,COc1ccc(CNC2CCN(C)CC2)cc1-c1ccc(S(=O)(=O)NCc2ccccc2)cc1,5% (inactive)
14,CC(C)=CCc1c(-c2ccc(O)cc2O)oc2c3c(cc(O)c2c1=O)OC(C)(C)C=C3,5% (inactive)
15,COc1ccc2ncc(F)c(NC(=O)C3CCC(NCc4cc5cc(F)cc(F)c5[nH]4)CC3)c2n1 (stereo not given),2% (inactive)
16,O=C(NCc1cccs1)[C@H](Cc1ccccc1)Nc1ccnc(NCCc2ccc(F)cc2)n1,-2% (inactive)
17,CCc1ccc(NC(=O)c2ccc(CN3CCCN(CC4CCCCC4)CC3)cc2)cc1,3% (inactive)
18,O=C(NCc1ccc(F)cc1)Nc1ccc(-c2cccc(-c3nc4ccc(C(F)(F)F)cc4[nH]3)c2)cc1,3% (inactive)
19,Cc1nc2ccc(NC(=O)c3cc(S(=O)(=O)N(C)C)ccc3Cl)cc2s1,-2% (inactive)
20,Cc1cc(N[C@@H](Cc2ccccc2)C(=O)NCCOc2ccccc2)nc(NCCc2ccc(F)cc2)n1,1% (inactive)

row,SMILES,inhibition
1,COc1c(C(=O)NC2CCN(Cc3ccccc3)C2)cnc2ccccc12 (stereo not given),-4% (inactive)
2,O=C(c1cccc(-c2cccc(-c3nc4ccccc4[nH]3)c2)c1)N1CCCCC1CN1CCC(O)C1 (stereo not given),2% (inactive)
3,Cc1cc(F)ccc1Nc1nc(N(C)c2ccccc2)c2cccc(OCCO)c2n1,0% (inactive)
4,CCC(C)(C)n1c(C)cc2c3c(N)nc(N)nc3ccc21,1% (inactive)
5,Nc1cccc(CNCc2ccc(-c3cccc(-c4nc5ccc(F)cc5[nH]4)c3)cc2)c1,-3% (inactive)
6,CN(C)Cc1c(O)ccc2[nH]c(-c3ccc(F)cc3F)nc12,-2% (inactive)
7,CO/C(=C/C=C/c1cc2cc(Cl)c(Cl)cc2[nH]1)C(=O)NC1CC(C)(C)N(C)C(C)(C)C1,-12% (inactive)
8,O=C(Nc1cccc(Cl)c1Cl)N1CCc2cc3nccc(N4CCN5CCC[C@H]5C4)c3cc21,-1% (inactive)
9,N#Cc1ccc(N(CCOC(=O)c2ccc(Br)s2)Cc2ccccc2C(F)(F)F)cc1C(F)(F)F,3% (inactive)
10,Clc1cc(Nc2ncnc3sc(C#Cc4ncc[nH]4)cc23)ccc1OCc1ccccn1,-3% (inactive)
11,COc1ccc2nccc([C@@H](O)CN3CCC(NCCOc4ccccc4C(F)(F)F)CC3)c2c1,-5% (inactive)
12,Cc1onc(-c2ccccc2Cl)c1C(=O)Nc1cc(Cl)c(Cl)cc1Cl,7% (inactive)
13,COc1ccc(C(=O)Nc2ccc3nc(N4CCCCC4)cc(C)c3c2)cc1[N+](=O)[O-],-9% (inactive)
14,CCCCCCNc1cc(C)nc2ccc(OC)cc12,-2% (inactive)
15,COc1ccc(CN2CCCN(Cc3cccc(NC(=O)c4ccc(Cl)c(Cl)c4)c3)CC2)cc1,5% (inactive)
16,CC1=C(C(=O)OCCOCc2ccccc2)C(c2ccccc2C(F)(F)F)C(C(=O)OCCOCc2ccccc2)=C(C)N1,3% (inactive)
17,CCOC(=O)c1ccc(N=C2SC(=Cc3cc(Br)ccc3O)C(=O)N2C)cc1,-2% (inactive)
18,O=S(=O)(Nc1cccc(CCN2CCCCC2CCN2CCCC2)c1)c1ccc(Oc2ccccc2)cc1 (stereo not given),-2% (inactive)
19,O=C(NCc1ccc(Cl)c(Cl)c1)[C@H]1CNCCN1C(=O)c1ccccc1,1% (inactive)
20,N#Cc1cccc(NC(=O)Nc2cccc(-c3cccc(-c4nc5ccc(C(F)(F)F)cc5[nH]4)c3)c2)c1,5% (inactive)

# System: not listed separately
# Assay: inhibition of 3D7 malaria parasite growth – strain 3D7 (AID 2306);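 note: 0% = DMSO wells and 100% = chloroquine plus artemisinin control wells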
# Details: P. falciparum 3D7 erythrocytic growth, LDH absorbance, 72 h; at 2 µM; hits give high values
row,SMILES,growth inhibition
1,COc1ccc2nccc(N3CCC(SCCNS(=O)(=O)c4ccc5c(c4)OCCO5)C3)c2n1 (stereo not given),94% (active)
2,CCc1c(CCNCCCCCCNCCc2ccc([N+](=O)[O-])cc2)ccc(OC)c1OC,101% (active)
3,CCOC(=O)c1cnc2c(OC)cc(OC)c(Cl)c2c1Nc1ccccc1,99% (active)
4,O=C(Nc1ccc(Cl)cc1)Nc1cccc(CCNCc2ccccc2)c1,101% (active)
5,Nc1nc2c(ncn2OC[C@H]2COP(=O)(O)CO2)c(=O)[nH]1,92% (active)
6,Fc1ccc(Nc2ccnc3cc(-c4cccc(CN5CCCCC5)c4)ccc23)c(Cl)c1,91% (active)
7,COc1ccc(NC(=O)[C@H](CC(C)C)Nc2cc(C)nc(NCCc3cccs3)n2)cc1,100% (active)
8,NC(=O)c1cccc(CNC(=O)NC[C@H]2CN(Cc3ccc(Cl)c(Cl)c3)CCO2)c1,98% (active)
9,O=C(NC1CC1)c1ccc2cc(C(=O)N3Cc4ccccc4C(c4ccccc4)C3)ccc2c1 (stereo not given),97% (active)
10,O=C(Nc1ccc(OC2CCN(Cc3ccc(F)cc3)CC2)c(Cl)c1)c1ccsc1,94% (active)
11,CN(C)Cc1cc(Nc2ccnc3cc(Cl)ccc23)ccc1O,100% (active)
12,O=C(Cc1ccc(NC(=O)c2ccc(O)c(-c3ccc(Cl)c(Cl)c3)c2)cc1)NCc1cccc(C(F)(F)F)c1,95% (active)
13,COc1ccc(CNC2CCN(C)CC2)cc1-c1ccc(S(=O)(=O)NCc2ccccc2)cc1,100% (active)
14,CC(C)=CCc1c(-c2ccc(O)cc2O)oc2c3c(cc(O)c2c1=O)OC(C)(C)C=C3,89% (active)
15,COc1ccc2ncc(F)c(NC(=O)C3CCC(NCc4cc5cc(F)cc(F)c5[nH]4)CC3)c2n1 (stereo not given),95% (active)
16,O=C(NCc1cccs1)[C@H](Cc1ccccc1)Nc1ccnc(NCCc2ccc(F)cc2)n1,85% (active)
17,CCc1ccc(NC(=O)c2ccc(CN3CCCN(CC4CCCCC4)CC3)cc2)cc1,96% (active)
18,O=C(NCc1ccc(F)cc1)Nc1ccc(-c2cccc(-c3nc4ccc(C(F)(F)F)cc4[nH]3)c2)cc1,101% (active)
19,Cc1nc2ccc(NC(=O)c3cc(S(=O)(=O)N(C)C)ccc3Cl)cc2s1,91% (active)
20,Cc1cc(N[C@@H](Cc2ccccc2)C(=O)NCCOc2ccccc2)nc(NCCc2ccc(F)cc2)n1,99% (active)

row,SMILES,growth inhibition
1,COc1c(C(=O)NC2CCN(Cc3ccccc3)C2)cnc2ccccc12 (stereo not given),86% (active)
2,O=C(c1cccc(-c2cccc(-c3nc4ccccc4[nH]3)c2)c1)N1CCCCC1CN1CCC(O)C1 (stereo not given),100% (active)
3,Cc1cc(F)ccc1Nc1nc(N(C)c2ccccc2)c2cccc(OCCO)c2n1,95% (active)
4,CCC(C)(C)n1c(C)cc2c3c(N)nc(N)nc3ccc21,97% (active)
5,Nc1cccc(CNCc2ccc(-c3cccc(-c4nc5ccc(F)cc5[nH]4)c3)cc2)c1,101% (active)
6,CN(C)Cc1c(O)ccc2[nH]c(-c3ccc(F)cc3F)nc12,99% (active)
7,CO/C(=C/C=C/c1cc2cc(Cl)c(Cl)cc2[nH]1)C(=O)NC1CC(C)(C)N(C)C(C)(C)C1,99% (active)
8,O=C(Nc1cccc(Cl)c1Cl)N1CCc2cc3nccc(N4CCN5CCC[C@H]5C4)c3cc21,98% (active)
9,N#Cc1ccc(N(CCOC(=O)c2ccc(Br)s2)Cc2ccccc2C(F)(F)F)cc1C(F)(F)F,82% (active)
10,Clc1cc(Nc2ncnc3sc(C#Cc4ncc[nH]4)cc23)ccc1OCc1ccccn1,101% (active)
11,COc1ccc2nccc([C@@H](O)CN3CCC(NCCOc4ccccc4C(F)(F)F)CC3)c2c1,98% (active)
12,Cc1onc(-c2ccccc2Cl)c1C(=O)Nc1cc(Cl)c(Cl)cc1Cl,90% (active)
13,COc1ccc(C(=O)Nc2ccc3nc(N4CCCCC4)cc(C)c3c2)cc1[N+](=O)[O-],96% (active)
14,CCCCCCNc1cc(C)nc2ccc(OC)cc12,100% (active)
15,COc1ccc(CN2CCCN(Cc3cccc(NC(=O)c4ccc(Cl)c(Cl)c4)c3)CC2)cc1,86% (active)
16,CC1=C(C(=O)OCCOCc2ccccc2)C(c2ccccc2C(F)(F)F)C(C(=O)OCCOCc2ccccc2)=C(C)N1,89% (active)
17,CCOC(=O)c1ccc(N=C2SC(=Cc3cc(Br)ccc3O)C(=O)N2C)cc1,99% (active)
18,O=S(=O)(Nc1cccc(CCN2CCCCC2CCN2CCCC2)c1)c1ccc(Oc2ccccc2)cc1 (stereo not given),94% (active)
19,O=C(NCc1ccc(Cl)c(Cl)c1)[C@H]1CNCCN1C(=O)c1ccccc1,97% (active)
20,N#Cc1cccc(NC(=O)Nc2cccc(-c3cccc(-c4nc5ccc(C(F)(F)F)cc5[nH]4)c3)c2)c1,100% (active)
